Measured values as given in PMC4552634, “A New Set of Chemical Starting Points with Plasmodium falciparum Transmission-Blocking Potential for Antimalarial Drug Discovery” (PLoS ONE, 2015).
Among all 13,000 compounds or so, about 3,200 (25%) showed an effect of 50% or more. The list shows a part of the results.

test system: P. falciparum stage V gametocytes; set-up: BacTiter-Glo ATP luminescence viability of purified stage V gametocytes in 384-well plates, per cent inhibition versus DMSO; conditions: 48 h, 5 µM; inhibitor

Compound	% Inhibition
CN1CCN(c2ccc(-c3cccc(NC(=O)c4cccc([N+](=O)[O-])c4)c3)nn2)CC1 [TCMDC-125452]	-8.078%
O=C(Nc1ccc(Cl)cc1)Nc1ccc(-c2cccc(-c3nc4ccc(F)cc4[nH]3)c2)cc1 [TCMDC-133186]	-8.569%
CCCNCc1ccc(-c2ccc(CN(CCOC)C(=O)/C=C/c3ccccc3C)cc2)nc1 [TCMDC-141546]	40.67%
CS(=O)(=O)c1ccc2nc(NC(=O)c3csnn3)sc2c1 [TCMDC-125074]	49.99%
COc1cccc(NC(=O)Nc2c(-c3cccc(C(F)(F)F)c3)c(C(F)(F)F)nn2C)c1 [TCMDC-124575]	19.24%
Cc1ccc(C(NC(=O)Cc2ccccc2)c2ccc3cccnc3c2O)cc1 (stereo not drawn) [TCMDC-125551]	6.84%
CCOc1cc(Br)c(C(C)NC(=O)c2ccccc2)cc1OCC (stereo not drawn) [TCMDC-123743]	65.54%
CC(C)=CCN1CCC(C(=O)Nc2ccc(-c3nc4ccccc4[nH]3)cc2)CC1 [TCMDC-124613]	-52.31%
CCN(CCCN1CCCCC1)c1cc(C)nc(Nc2cc(Cl)cc(Cl)c2)n1 [TCMDC-132455]	8.984%
CCCCCCCCNCc1c(O)ccc2ccccc12 [TCMDC-137606]	26.15%
N#Cc1ccc2c(c1)CN(C1CCC(NC(=O)c3cc(-c4ccc(Cl)cc4)cs3)CC1)CCC2 (stereo not drawn) [TCMDC-133504]	5.468%
NC(=O)c1cccc(Nc2nccc(Nc3ccc4[nH]c(-c5ccccc5)cc4c3)n2)c1 [TCMDC-138678]	-94.87%
OC(CNc1ccnc(Nc2cccc(CCN3CCOCC3)c2)n1)c1ccccc1 (stereo not drawn) [TCMDC-136463]	12.7%
COc1cc(Cc2cnc(N)nc2N)cc(OCCCC(=O)O)c1OC [TCMDC-137359]	3.526%
CCS(=O)(=O)N1CCN(c2nc(-c3ccccc3)nc(COC)c2Cc2ccccc2F)CC1 [TCMDC-124784]	-1.025%
Cc1ccccc1C1CCN(C2CCC(NC(=O)/C=C/c3ccc(C#N)cc3)CC2)CC1 (stereo not drawn) [TCMDC-133527]	-65.01%
COc1c(CCNCCCCNCCc2cc(Cl)c3ccccc3c2OC)cc(Cl)c2ccccc12 [TCMDC-137869]	105.2%
N#CCc1ccc(Nc2nccc(Nc3ccc(Oc4ccccc4)cc3)n2)cc1 [TCMDC-138577]	4.825%
CCOC(=O)CN(c1ccc(Br)cc1OCCOc1cc(Br)ccc1N(CC(=O)OCC)C(C)C(=O)OCC)C(C)C(=O)OCC (stereo not drawn) [TCMDC-132003]	102%
CCCC(C)c1ccc(N2C(N)=NC(N)=NC2(C)C)cc1 (stereo not drawn) [TCMDC-137715]	12.27%
CCN(CCCN1CCCC1)c1cc(C)nc(Nc2ccc(Cl)cc2)n1 [TCMDC-137224]	44.32%

Compound	% Inhibition
OC1CCC(Nc2ccc3ncc(-c4ccc5ccccc5c4)n3n2)CC1 (stereo not drawn) [TCMDC-136691]	25.44%
CN1CCc2cc(NS(=O)(=O)c3ccc(-c4ccc(Cl)s4)cc3)c(N3CCCCC3)cc2CC1 [TCMDC-141588]	76.97%
CC(C)CNCc1ccc(-c2ccc(CN(C(=O)NC3CCCCC3)C3CCN(Cc4ccccc4)CC3)cc2)cc1 [TCMDC-140635]	103.7%
CNC(=O)c1cnc(Nc2ccc(OCC(O)CN(C)C)cc2)nc1Nc1cccc(OC(C)C)c1 (stereo not drawn) [TCMDC-141389]	97.53%
Cc1cc(NC(=O)c2ccc(S(=O)(=O)N(Cc3ccccc3)C(C)C)cc2)no1 [TCMDC-123547]	-7.124%
COc1cc2nc(C)nc(Nc3cccc(Br)c3)c2cc1OC [TCMDC-131939]	-0.682%
Cc1ncc(CN2CCC(C(=O)Nc3ccc(-c4nc5ccccc5o4)cc3)CC2)s1 [TCMDC-124675]	0.01985%
COc1ccc(Nc2nc(N/N=C/c3ccc(O)cc3)nc(Nc3ccc([N+](=O)[O-])cc3)n2)cc1 [TCMDC-124127]	-40.32%
Cc1[nH]c(C)c(-c2ccc(C#Cc3ccc(F)cc3F)cc2)c(=O)c1Br [TCMDC-134692]	64.24%
O=C(Nc1cccc(-c2nn3ncccc3c2-c2ccnc(Nc3ccccc3)n2)c1)c1c(F)cccc1F [TCMDC-134631]	-2.939%
O=c1cc(NCCCNCc2cccc(SC(F)(F)F)c2)[nH]c2ccccc12 [TCMDC-139420]	-38.07%
COc1ccc2nccc([C@@H](O)CN3CCC(NC(=O)C(c4cc5ccccc5s4)N4CCN(c5ccccc5OC)CC4)CC3)c2c1 (stereo partly drawn) [TCMDC-140998]	-1.294%
CCOC(=O)c1c(CCc2ccc(C(F)(F)F)cc2)nc2c(c1-c1ccc(C(=O)N[C@@H](C)c3ccncc3)cc1)C(=O)N1CCC[C@@H]21 [TCMDC-138612]	6.02%
COc1cccc(CN2CCC3(CC2)CN(C(=O)Nc2ccc(Cl)c(Cl)c2)C3)c1 [TCMDC-136484]	-4.115%
Cc1noc(-c2ccc(O)cc2O)c1-c1ccc2c(c1)OCCCO2 [TCMDC-124197]	16%
COc1ccc(Cc2cnc(N)nc2N)cc1OCCCOc1ccccc1 [TCMDC-137364]	-5.696%
COC(=O)c1ccccc1COc1ccc(CC2(NC(=O)[C@H](Nc3ccc(C#N)c4ccccc34)C(C)(C)C)CCCC2)cc1 [TCMDC-136783]	21.91%
C=CCc1ccc(C[C@H](NC(=O)OC(C)(C)C)C(=O)OC)cc1 [TCMDC-138140]	103.3%
O=C(NCc1ccc(Cl)c(Cl)c1)c1cc(CNC2CCNCC2)ccc1O [TCMDC-140774]	49.2%
CCOCc1cnc(C)nc1CNC(=O)c1c(C)[nH]c2ccc(C)cc12 [TCMDC-125780]	11.26%
O=C(NC1CC1)c1cnc(N2CCN(Cc3ccc(Cl)cc3)CC2)c(Cl)c1 [TCMDC-134601]	8.945%
